# Screening results deposited in PubChem by ICCB-Longwood Screening Facility, Harvard Medical School.
# Sa growth inh: S. aureus growth inhibition at 42 and 30 °C, primary screen, LtaS inhibitor project, RN4220, two temperatures | OD600, 20 h, 42 °C; active compounds read low | relative growth, % (test concentration not listed) | 170,000 compounds, 0.53% hits | AID 720641, 2013;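 active means relative growth at most 50% at the other temperature and 20+ points below 30 °C, or under 10% at both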
# Sa helicase inh: inhibitors of S. aureus replicative helicase, primary screen, biochemical, fluorescence unwinding readout; replicative DNA helicase (DnaC/DnaB), Staphylococcus aureus; purified S. aureus helicase, fluorescence unwinding assay; inhibition, % (no concentration beside the values); 120,000 compounds, 0.05% hits; AID 485395, 2010; in the data active means inhibition above about 25%, passing the limit was not always enough;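 further: 0% = mean of negative control wells and 100% = mean of positive control wells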
# HCMV UL50-53 inh: inhibitors of HCMV UL50-UL53 interaction, biochemical, HTRF | 190,000 compounds, 0.15% hits | HCMV UL50-UL53 nuclear egress complex (human cytomegalovirus) | inhibition, % (test concentration not listed) | normalized percent inhibition; in the data active means inhibition above about 27%, passing the limit was not always enough
# * marks the source's active call; other numbers are inactive results; / = no result shown. This is one part of a sample in which hits are shown more often than they occur.
SMILES,Sa growth inh,Sa helicase inh,HCMV UL50-53 inh
COc1ccc(CCNC(=O)c2c[nH]n3c(=O)c(Cc4ccccc4Cl)c(C)nc23)cc1OC,0.7*,/,/
NC1CCN(c2nc3c(cc2F)c(=O)c(C(=O)O)cn3-c2ccc(F)cc2F)C1 (centres undefined),-1.0*,/,-32.5
Cc1cc(NC(=O)CSc2nc3c(c(=O)n2-c2ccc(F)cc2)SC(C)C3)no1 (centres undefined),99.6,18.0,10.1
Cc1ccc(-c2cc(-c3ccccc3)no2)c(O)c1,98.1,8.0,-12.8
O=c1[nH]nc2c3ccccc3n(Cc3cccc(F)c3)cc1-2,/,/,-49.2
Cc1ccc(CNC(=O)c2c[nH]n3c(=O)c(Cc4ccc(F)cc4Cl)c(C)nc23)cc1,0.6*,/,-70.6
CN(C)S(=O)(=O)c1ccc(=S)[nH]c1,37.7*,10.0,-12.8
O=C(NC1CCCCC1)c1sc(=S)n2c1[nH]c(=O)c1ccccc12,-0.2*,8.0,-42.9
CC1(C)SC2C(NC(=O)C(N)c3ccccc3)C(=O)N2C1C(=O)O (centres undefined),/,/,-54.8
CC1(C)S[C@@H]2C(NC(=O)Cc3ccccc3)C(=O)N2C1C(=O)O (some centres undefined),/,/,-3.4
CCC1Cn2c(C(=O)NCCN(C)C3CCCCC3)cc3cccc(c32)O1 (centres undefined),/,/,0.9
C=C(C)C1CC[C@]2(C(=O)O)CC[C@]3(C)[C@H](CC[C@@H]4[C@@]5(C)CCC(O)C(C)(C)[C@@H]5CC[C@]43C)[C@@H]12 (some centres undefined),/,/,-18.0
CSc1nnc2c(n1)OC1(Nc3ccccc3-2)C(=O)Nc2ccc([N+](=O)[O-])cc21 (centres undefined),/,/,33.7*
c1ccc(CNc2nnnn2-c2ccccc2)cc1,106.3,3.0,-24.5
O=C(CSc1nnc(NC2CC2)s1)N1CCCCC1,72.8,19.0,-21.9
CC1(C)S[C@@H]2[C@H](NC(=O)Cc3ccccc3)C(=O)N2[C@H]1C(=O)O,-0.9*,/,-6.5
Cc1ccc(NC(=O)CN2C(=O)C3(OCCCO3)c3ccccc32)cc1C,110.5,13.0,13.3
CCOc1ccc(CCNC(=O)c2ccc(CS(=O)Cc3cccc(Cl)c3)o2)cc1 (centres undefined),23.6*,/,/
CC(C)N(CC(=O)c1cccs1)Cc1ccccc1,-1.0*,-10.0,6.4
CCOC(=O)N1CCN(CCC(=O)c2ccc(OC)cc2)CC1,89.2,13.0,/
Cc1ccc(CN(C)C(=O)c2ccc(C)c(NC(=O)c3ccco3)c2)o1,83.3,-13.0,-5.5
Cc1ccc(F)cc1NC(=O)[C@H](C)N1C(=O)C2CC=CCC2C1=O (some centres undefined),96.2,-16.0,15.5
Cc1[nH]n2c(=O)cc(-c3ccccc3Cl)nc2c1-c1ccccc1,32.4,/,-9.7
CO/N=C(\C(=O)NC1C(=O)N2C(C(=O)OCOC(=O)C(C)(C)C)=C(/C=C\c3scnc3C)CSC12)c1csc(N)n1 (centres undefined),5.1*,/,-61.7
CC1CN(c2c(F)c(N)c3c(=O)c(C(=O)O)cn(C4CC4)c3c2F)CC(C)N1 (centres undefined),/,/,-5.1
SMILES,Sa growth inh,Sa helicase inh,HCMV UL50-53 inh
S=C(Nc1ccc(Cl)c(Cl)c1)NC1CCCC1,1.3*,/,-7.3
CC1=C/C(=N/Nc2nc3ccccc3[nH]2)CC(C)(C)C1,-0.4*,15.0,-24.8
O=C1N=c2ccccc2=C1N=Nc1c(O)[nH]c2ccccc12,37.6,-23.0,-42.0
O=C1C2C=CC=CC2=NC(=S)[N+]1=Nc1c(O)[nH]c2ccccc12 (centres undefined),1.4*,11.0,-52.5
COc1ccc(/C=N/N2CCN(C)CC2)cc1,105.6,3.0,-12.3
CCOc1ccc(CNC(=O)c2ccc(CS(=O)Cc3ccc(Cl)cc3)o2)cc1 (centres undefined),110.9,/,/
CO/N=C1\CN(c2nc3c(cc2F)c(=O)c(C(=O)O)cn3C2CC2)CC1CN (centres undefined),-1.0*,/,-33.0
COc1cc2cc3c4c(cc(OC)c(OC)c4c2cc1OC)CCN3C,6.6*,32.0,67.4*
CCn1c(=O)c(CCc2ccccc2)nc2cc(S(=O)(=O)N(C)C)ccc21,108.5,-5.0,-12.3
CCN(CC)c1ccc(C(=O)N/N=C2\CC3CC=CC23)cc1 (centres undefined),91.1,-6.0,-2.1
Cc1nnc2ccc(NCc3ccccc3)nn12,99.3,2.0,2.8
O=C(Nc1nnc(C2CC2)o1)c1ccc(S(=O)(=O)N2CCCCC2)cc1,11.8,5.0,-34.3
COc1ccc(S(=O)(=O)Nc2cccnc2)cc1-c1nc(C(C)C)no1,/,/,21.9
C=CC1=C(C(=O)O)N2C(=O)C(NC(=O)C(=NO)c3csc(N)n3)C2SC1 (centres undefined),/,/,-35.7
COc1ccccc1C(=O)Nc1nc2ccccc2n1CCOc1ccccc1,1.0*,6.0,-14.4
Cc1sc2c(c1C)CSC(C(=O)NCCc1ccccc1)=C2,89.3,10.0,/
CC[n+]1c(/C=C/Nc2ccccc2)sc2ccccc21,103.0,8.0,-63.3
C=CCn1c(O)c(C2=c3cc(Br)ccc3=NC2=O)c2ccccc21,1.4*,3.0,/
CN1CCN(c2c(F)cc3c(=O)c(C(=O)O)cn(CCF)c3c2F)CC1,22.8,/,-10.0
COC(=O)c1ccc(=O)c2nc3/c(=C/O)c(O)cc(=O)c3[nH]c12,59.0,/,49.6*
Cc1cc2nnc(C(=O)/C=C/N(C)C)c(C)n2n1,90.3,28.0,-140.0
O=C(Cn1cc2c(n1)CCCCC2)NCc1ccc(F)cc1,95.4,-23.0,-17.8
O=C1C=C2N(c3ccccc3)CCOC2(O)c2ccccc21 (centres undefined),4.8*,11.0,19.0
Cc1nc(-n2[nH]c(C)c(Cc3ccccc3Cl)c2=O)sc1C(=O)N1CCCC1,/,/,-25.2
COC(=O)c1ccc(N)cc1O,/,/,-20.3
SMILES,Sa growth inh,Sa helicase inh,HCMV UL50-53 inh
O=C(O)c1ccc(CN2CCCCC2)cc1,104.5,12.0,0.5
NC(=O)c1nc(-c2cccc(F)c2)nc2c1[nH]c(=O)n2CC1CCCO1 (centres undefined),/,/,-15.8
COc1ccccc1OCCn1c(NC(=O)c2ccccc2)nc2ccccc21,109.0,/,/
CC1CC(C)(C)CC2(C1)NC(=O)N(Cc1cccc(S(=O)(=O)N(C)C)c1)C2=O (centres undefined),100.5,28.0,9.1
Cc1nc2c(C(=O)NCc3ccccc3Cl)cnn2c(C)c1Cc1ccccc1,114.7,/,/
O=[n+]1cc(-c2ccco2)n([O-])c2c1CCCC2,98.6,-8.0,-30.3
CCOC(=O)COC1=C(c2ccccc2)C(=O)c2ccccc2C1=O,5.9*,14.0,46.0
C=CCSc1nnc(-c2ccc(C(C)(C)C)cc2)n1Cc1ccco1,8.7*,7.0,-14.0
N#C/C(=C/c1cccs1)C(=O)O,91.1,-5.0,-101.2
